The values below come from PubChem BioAssay (EPA / NIEHS).

Calls of active or inactive are those of the source. How the source made its calls: active means hit-call score of the fitted dose curve at least 0.9, where 1 is the maximum; inactive means score below 0.9.

Read-out in the test: Cyclin Dependent Kinase Inhibitor 1A (CDKN1A), CDKN1A (gene 1026)
The test is described as follows: LTEA_HepaRG_CDKN1A: Life Technologies and Expression Analysis (LTEA) Assay for Cyclin Dependent Kinase Inhibitor 1A (CDKN1A) using HepaRG (AID 2283450). The note with it: mRNA level, 48 h; actives raise or lower the signal. The procedure:
LTEA_HepaRG is a cell based, multiplexed-readout assay that uses HepaRG, a human liver cell line, with measurements taken at 48 hours after chemical dosing on a 96-well plate.LTEA_HepaRG_CDKN1A is one of 102 assay component(s) measured in the LTEA HepaRG cell culture assay. It is a marker of Cell proliferation, survival, death.Data from the assay component LTEA_HepaRG_CDKN1A was analyzed into 1 endpoint. This assay endpoint, LTEA_HepaRG_CDKN1A, was analyzed with bidirectional fitting relative to DMSO as the negative control and baseline of activity. Using a type of inducible reporter, measures of mRNA induction for gain or loss-of-signal activity can be used to understand regulation of transcription factor activity. To generalize the intended target to other relatable targets, this assay endpoint is annotated to the cell cycle intended target family, where the subfamily is Cell proliferation, survival, death.
A total of 1060 chemcials from the ToxCast library were tested in eight-point concentration-response experiments. Cell culture and cytotoxicity assays were conducted at Thermo Fisher Scientific's Custom Services facility (Madison, WI). A single lot of human HepaRG cells (Thermo Fisher Scientific, Frederick, MD) was used for the cell culture experiments. 96-well format collagen type I coated plates of human HepaRG cells were prepared using established methods. Briefly, cryopreserved HepaRG cells were thawed, plated at a density of approximately 100,000 cells/well in HepaRG Thaw, Plate, and General Purpose media (HPRG770, Thermo Fisher Scientific), and incubated for 48 hours. 0.5% DMSO was selected as vehicle control to balance the requisite need of DMSO in HepaRG cultures to maintain differentiation (for example, baseline metabolism, proportions of hepatocytes vs. cholangiocytes), while enabling further hepatic receptor pathway activation (for example, PXR and CAR) in response to chemical exposure. 48 hours after plating, the culture medium was replaced with HepaRG Serum-Free Incudtion Media. Cells were exposed to each test chemical in duplicate and maintained in CO2 incubators for another 48 hours. Chemical plates were thawed to room temperature and 200x concentrations of treatment groups were prepared. 8-point conentration-reponse curves were made with the highest exposure at 100 uM, followed by half-log dilutions, all in 0.5% DMSO. Each test plate contained variouse controls, induction positive controls (1mM phenobarbital), cytotoxicity positive controls ([…] aflatoxin B1), vehicle controls (0.5% DMSO), and total lysis controls (0.5% DMSO). Cell morphology images were taken using an Essen IncuCyte FLR automated microscope, with six 96-well plates imaged in about 24 minutes. Images were captured and exported and JPEG files. Spent culture media was transfered to black-well plates for the LDH assay, and remaining media was sorted at -80 C for later use. Cells were treated with RLT buffer and frozen until shipped for gene expression analysis. Total RNA was isolated from the cell suspension in 75 uL of Buffer RLT (Qiagen, Germantown, MD 20874) by Quintiles/Expression Analysis (Durham, NC) using a custom isolation procedure. Total RNA from each plate well was transferred to a preamplification plate. Fluidigm's 96.96 Dynamic ArrayTM (Fluidigm, Amsterdam, the Netherlands) technology was used for gene expression analyses by quantitative reverse transcription polymerase chain reaction (qRT-PCR, performed by Quintiles/Expression Analysis, Durham, NC)89. Standard TaqManTM Assays (Applied Biosystems/ThermoFisher Scientific, Foster City, CA) were used to assess the expression of 93 genes selected based on their selectivity and sensitivity to important hepatic receptors known to be modulated by environmental chemicals; importance in human hepatocyte functionality; and hepatotoxicity. […]
As for `COC(=O)NC(=S)Nc1ccccc1NC(=S)NC(=O)OC`, the call was inactive. For the molecule `COCc1cnc(C2=NC(C)(C(C)C)C(=O)N2)c(C(=O)O)c1` (stereo not given), the molecule was classed as inactive. Broadly, the AC50 is the midpoint of the concentration-response curve, whichever way the signal moves. In the case of `CO/N=C(/C1=NOCCO1)c1ccccc1Oc1ncnc(Oc2ccccc2Cl)c1F`, the AC50 is 28.5 µM (active). For the molecule `CC(C)Nc1nc(Cl)nc(NC(C)C)n1`, the molecule was called inactive. For `O=C(Nc1ccccc1-c1ccc(Cl)cc1)c1cccnc1Cl`, the molecule was called inactive. Still for that read-out and setting: the result for `COCC(=O)N(c1c(C)cccc1C)C(C)C(=O)OC` (stereo not given) reads “inactive”.

As to `C=CCOC(=O)C(C)(C)OC(=O)c1cc(-n2c(=O)cc(C(F)(F)F)n(C)c2=O)ccc1Cl`, the result was inactive. Regarding `CCOP(=O)(OCC)Oc1nc(Cl)c(Cl)cc1Cl`, the result was inactive. Turning to `CCC(C)n1c(=O)[nH]c(C)c(Br)c1=O` (stereo not given), the result was inactive. Consider `CCOc1nc(C(Cl)(Cl)Cl)ns1`, for which the result was inactive. Still for that read-out and setting: to `CC(C)NC(=O)N1CC(=O)N(c2cc(Cl)cc(Cl)c2)C1=O` belongs “inactive”; to `O=C(O)c1c(Cl)ccc2cc(Cl)cnc12`, “inactive”; to `CCN(CC)c1nc(C)cc(OP(=S)(OC)OC)n1`, “inactive”. The same measure, in the same setting: the result for `O=C1C2CC=CCC2C(=O)N1SC(Cl)(Cl)Cl` (stereo not given) reads “inactive”. With `CCCCC(C#N)(Cn1cncn1)c1ccc(Cl)cc1` (stereo not given), the AC50 is 50 µM (active). Turning to `Nc1c(Cl)c(F)nc(OCC(=O)O)c1Cl`, the outcome was inactive. Same read-out and setting: to `CCOP(=S)(OCC)Oc1nc(Cl)n(C(C)C)n1` belongs “inactive”; to `CCOC(=O)C(C)OC(=O)c1cc(Oc2ccc(C(F)(F)F)cc2Cl)ccc1[N+](=O)[O-]` (stereo not given), “inactive”. Consider `Cc1ccc(N=CN(C)C=Nc2ccc(C)cc2C)c(C)c1`, for which the outcome was inactive. The same measure, in the same setting: to `COP(=S)(OC)SCn1nnc2ccccc2c1=O` belongs “inactive”; to `CN/C(=N\[N+](=O)[O-])NCc1cnc(Cl)s1`, “inactive”; to `CC(C)C1(C)N=C(c2ncccc2C(=O)O)NC1=O` (stereo not given), “inactive”. As for `CNC(=O)N(C)c1nnc(C(C)(C)C)s1`, the molecule was classed as inactive. Take `COP(=O)(OC)O/C(C)=C/C(=O)N(C)C`: the molecule was classed as inactive. The same measure, in the same setting: to `COc1cc(Cl)c(OC)cc1Cl` belongs “inactive”. As for `O=P(O)(O)CCCl`, the half-maximal activity concentration (AC50) was 0.373 µM (active). Regarding `CC(C)=CC1C(C(=O)OCc2coc(Cc3ccccc3)c2)C1(C)C` (stereo not given), the outcome was inactive. For `Nc1cnn(-c2ccccc2)c(=O)c1Cl`, the result was inactive.

For `CC(C)N1C(=O)N(c2ccccc2)CSC1=NC(C)(C)C`, the concentration at half-maximal activity (AC50) is 85.2 µM (active).

For `COC(=O)NS(=O)(=O)c1ccc(N)cc1`, the molecule was classed as inactive. Same read-out and setting: the result for `CCN(CC)C(=O)C(C)Oc1cccc2ccccc12` (stereo not given) reads “inactive”. Take `OC(c1ccc(Cl)cc1)(c1ccc(Cl)cc1)C(Cl)(Cl)Cl`: the concentration at half-maximal activity (AC50) is 83.7 µM (active). `Cc1cnc(C2=NC(C)(C(C)C)C(=O)N2)c(C(=O)O)c1` (stereo not given): the molecule was classed as inactive. `Cn1c(-c2ccccc2)cc(-c2ccccc2)[n+]1C`: the AC50 was 50 µM (active). Turning to `CC1(C)C(C(=O)OC(C#N)c2cccc(Oc3ccccc3)c2)C1(C)C` (stereo not given), the molecule was called inactive.

Consider `CCOc1nc(F)cc2nc(S(=O)(=O)Nc3c(Cl)cccc3Cl)nn12`, for which the molecule was called inactive.

For the molecule `COc1cc(OC)nc(NC(=O)NS(=O)(=O)c2ncccc2OCC(F)(F)F)n1`, the molecule was called inactive. Take `CS(=O)(=O)c1ccc(C(=O)C2C(=O)CCCC2=O)c([N+](=O)[O-])c1`: the molecule was classed as inactive. On the same count and under the same terms, the result for `CN=C=S` reads “inactive”; that for `C=C(C)CN(CC)c1c([N+](=O)[O-])cc(C(F)(F)F)cc1[N+](=O)[O-]`, “inactive”.
